Where “and” joins values, the source holds several entries; their conditions need not be identical. Equal entries are not always repeated. The panel holds about 79,000 compounds, 15% with a hit somewhere; the sample as a whole holds those more often. Unmarked numbers belong to inactive results. Calls of active or inactive are those of the source. Rule as the data show it: active = growth inhibition above about 70%; inactive = the rest.

This assay is described as follows: NCI Yeast Anticancer Drug Screen. Data for the sgs1 mgt1 strain (AID 161).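 Also: 0% = growth of cultures given vehicle only.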 The following applies: S. cerevisiae sgs1 mgt1 strain, stronger effect = higher value. The procedure: Growth inhibition of yeast strains with defined genetic alterations is measured as a screen for potential anti-cancer activity. Selected strains with alterations in DNA damage repair or cell cycle control were exposed to compounds and growth inhibition was measured relative to vehicle treated controls. The strain used in this assay is sgs1 mgt1

[1] abbreviates: at 5.0 µM (retest, dose inferred, filed as 0.5).
Setting [2] is: at 50.0 µM (retest, dose inferred, filed as 5.0).

With `C=CCN(CC=C)CC(C(C)=O)C(c1ccccc1)c1c(O)c2ccccc2oc1=O` (configuration not stated), the growth inhibition is 23% under setting [1], 23% under setting [2] and 84.2% (active) (at 50.0 µM).

Take `S=C(SSC(=S)N1CCCCC1)N1CCCCC1`: the growth inhibition under setting [1] was 48%; the growth inhibition under setting [2] is 99% (active); the growth inhibition (at 50.0 µM) is 18.5% and 12.8%.

For the compound `CCC1CCCCN1CC(C(C)=O)C(c1ccccc1)c1c(O)c2ccccc2oc1=O` (configuration not stated), the growth inhibition reads like this: under setting [1], 5%; under setting [2], 5%; (at 50.0 µM) 79.3% (active).

Regarding `Oc1c(Cl)c(Cl)c(Cl)c(Cl)c1Cl` (tested in a mixture with another compound), the growth inhibition under setting [1] is 58% and 44% and 23%; the growth inhibition under setting [2] is 99% (active); the growth inhibition (at 50.0 µM) is 99.4% (active) and 99.3% (active) and 99.2% (active).

Regarding `O=C(N/N=C/c1ccc(F)cc1)c1ccc(N(CCCl)CCCl)cc1`, the growth inhibition runs as follows: under setting [1], -20%; under setting [2], 2%; (at 50.0 µM) 56.8%.

On to `O=C(O)C1C2CCC(C2)C1c1ccccc1` (configuration not stated), for which the growth inhibition was -2% under setting [1], 8% under setting [2] and 10.2% (at 50.0 µM).

As to `CNC(=O)OCC1C2=C(C(=O)C(C)=C(N)C2=O)N2CC3C(N3C)C12OC` (configuration not stated), the growth inhibition is, setting by setting: under setting [1], 30%; under setting [2], 64%; (at 50.0 µM) 42.1%.

Take `c1ccc2c(c1)CCc1c-2[nH]c2ccccc12`: the growth inhibition reads like this: under setting [1], -9%; under setting [2], 90% (active); (at 50.0 µM) 71.7% (active).

Take `Nc1ncc(CCCCc2ccc(NC(=O)Nc3ccc(S(=O)(=O)F)cc3)cc2)c(N)n1`: the growth inhibition reads like this: under setting [1], -17%; under setting [2], 75% (active); (at 50.0 µM) 99.2% (active).

`ClCCN(CCCl)CCN1c2ccccc2Sc2ccc(Cl)cc21`: the growth inhibition is 0% under setting [1], 97% (active) under setting [2] and 99.5% (active) (at 50.0 µM).

Turning to `c1ccc2c(c1)[As]=c1ccccc1=[As]2` (configuration not stated), the growth inhibition under setting [1] is 58%, the growth inhibition under setting [2] is 99% (active) and the growth inhibition (at 50.0 µM) is 92% (active).

Turning to `Cc1ccc2c(c1)SP(=S)(c1ccccc1)N2` (configuration not stated), the growth inhibition was 8% under setting [1], 97% (active) under setting [2] and 99.3% (active) (at 50.0 µM).

Consider `C=C[C@H]1CN2CC[C@H]1C[C@@H]2[C@@H](O)c1ccnc2ccccc12`, for which the growth inhibition is -10% under setting [1], -1% under setting [2] and -11.9% (at 50.0 µM).

For the compound `COC(=O)c1c(C)ccc2c(O)c3c(cc12)C(=O)c1c2c(cc(O)c1C3=O)C1(C)OC(C)(O2)C(O)C(N(C)C)C1O` (configuration not stated), the growth inhibition was -11% under setting [1], 95% (active) under setting [2] and 97.8% (active) (at 50.0 µM).

The values are drawn from PubChem BioAssay (NCI).
